Results taken from PubChem BioAssay (NCATS).
Values without a mark were called inactive. Records with an inconclusive call do not appear. The source made the active and inactive calls. Unless noted, calls follow the shape of the dose curve; as a rule, active = well fitted curve in the direction sought with a large enough effect; inconclusive = small, poorly fitted or top-dose-only effect, or another doubt; inactive = no such curve, though single readings can be large; an effect the other way counts as inactive or inconclusive.

Experiments:
[1] = target: Lysosomal acid glucosylceramidase (Homo sapiens) (UniProt P04062); experiment: Glucocerebrosidase-p2 (AID 348; in the data active = potency below about 10 µM; also: potency is read from the fitted curve at half-maximal effect); settings: purified GBA, blue fluorogenic substrate, 40 min
In short: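 Compounds titrated from 0.6 nM upwards against 0.2 nM enzyme in pH 5.9 citric acid/KH2PO4, taurocholate, tween-20; blue fluorogenic substrate 80 uM, 40 min room temperature, stopped and read Ex 365/Em 440 for AC50.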

[2] = AP1 Signaling Pathway (AID 357; active = well fitted curve in either direction with a large enough effect, not every such curve was filed as active;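 also: ME-180 reporter cells stimulated with EGF at its EC50 level; % is scaled to controls: 0 for no effect and ±100 for the full control effect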); settings: ME-180 AP-1-bla reporter, EGF-induced, beta-lactamase ratio, 5 h; at 7.69 µM (top of the series) unless noted
In short: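 A ratiometric CCF4 readout (405 nm excitation; 460 and 530 nm emission) quantified AP-1-driven beta-lactamase in ME-180 cells after 5 h with compound and EC50 EGF; AC50 values were derived for activators and inhibitors.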

[3] = target: Cytochrome P450 1A2 (Homo sapiens) (UniProt P05177); experiment: p450-cyp1a2 (AID 410; calls by dose curve; also: potency is read from the fitted curve at half-maximal effect); settings: recombinant CYP1A2, luciferin-ME demethylation, luminescence; series mostly up to 57 µM
In short: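 Inhibition was calculated relative to 57 uM furafylline (full inhibition). The reaction used human CYP1A2 at 20nM with Luciferin-ME at its Km, 100uM, driven by an NADPH-regenerating system for 60 min at room temperature.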

[4] = NFAT Signaling Pathway (AID 444; active = well fitted curve in either direction with a large enough effect, not every such curve was filed as active;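 also: carbachol stimulus at about its EC50 of 1 µM final; % is scaled to controls: 0 for no effect and ±100 for the full control effect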); settings: Jurkat NFAT-bla M1, carbachol, beta-lactamase ratio, 5 h; at 7.69 µM (top of the series) unless noted
In short: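 Jurkat cells carrying an NFAT-driven β-lactamase reporter and co-transfected muscarinic M1 receptor were treated with compound plus carbachol (1 uM final, an EC50 level) for 5 h at 37 °C. CCF4 loading followed for 1 h at RT; 460/530 nm ratio gave %activity.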

[5] = Stat Signaling Pathway (AID 446; active = well fitted curve in either direction with a large enough effect, not every such curve was filed as active;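 also: ME-180 cervical cancer cells given 40 pM IL-6 alongside compound; SIE-controlled beta-lactamase reporter measured as 460/530 nm FRET emission ratio; % is scaled to controls: 0 for no effect and ±100 for the full control effect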); settings: ME-180 SIE beta-lactamase reporter, IL-6 stimulated, 5 h; at 7.69 µM (top of the series) unless noted
In short: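 ME-180 SIE-bla cells; overnight plating; cpd + IL-6 40 pM, 5 h, 37 C; LiveBLAzer 2.5 h RT; 460/530 nm emission ratio. Normalized to 300 pM IL-6 and 125 nM JAK inhibitor controls.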

[6] = target: Glucocorticoid receptor (Homo sapiens) (UniProt P04150); experiment: GR-GFP Redistribution (AID 450;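 active = compounds whose dose series gives a full or clear partial fitted curve of increased nuclear translocation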; also: potency is read from the fitted curve at half-maximal effect); settings: U2OS GR-GFP nuclear translocation, laser cytometry, 2 h
[7] = target: Glucocorticoid receptor (Homo sapiens) (UniProt P04150); experiment: GR-EFC Redistribution (AID 451; calls by dose curve; also: potency is read from the fitted curve at half-maximal effect); settings: CHO-K1 GR-EFC translocation, beta-gal luminescence, 2 h
In short: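 CHO-K1 cells stably expressing nuclear-localized β-gal enzyme acceptor and GR fused C-terminally to the enzyme donor fragment; ligand-driven nuclear translocation restores β-gal by complementation. Compounds titrated up to 46 uM final, 2 h at 37 °C; luminescence read.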

[8] = target: Mitogen-activated protein kinase 10 (Mus musculus) (UniProt Q61831); experiment: JNK3 AlphaScreen Assay (AID 530; active = well fitted curve in either direction with a large enough effect, not every such curve was filed as active;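 also: kinase came from lysate of stimulated human HepG2 cells; signal reports phosphorylation of biotinylated GST-cJun 1-79 at Ser73 with 10 µM ATP; % is scaled to controls: 0 for no effect and ±100 for the full control effect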); settings: JNK3 lysate, c-Jun phosphorylation; series mostly up to 57.1 µM
In short: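 JNK3 came from HepG2 lysates pre-activated with IL-1beta and TNF-alpha and phosphorylated biotinylated GST-cJun (1-79) at 10 uM ATP, pH 7.6, room temperature. Compounds were titrated. AlphaScreen signal used anti-phospho-cJun (Ser73) antibody.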

[9] = target: 3',5'-cyclic-AMP phosphodiesterase 4B (Homo sapiens) (UniProt Q07343); experiment: qHTS Assay for Inhibitors of PDE-IV (AID 607; active = well fitted activation curve with a large enough effect in the main read-out, with a control signal flat, not every such curve was filed as active; also: % of control where 0% means no effect); settings: HEK293 ACTOne CNG channel cells, membrane potential fluorescence; series mostly up to 22.9 µM
In short: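 ACTOne HEK293 cells carry a modified cAMP-gated CNG channel and express endogenous PDE4; plated 1000 cells/well, compounds up to 22.9 uM final. Membrane-potential dye fluorescence (ex 535/em 590) was read; parental cells received 10 uM forskolin + 100 uM RO 20-1724.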

[10] = target: Cytochrome P450 3A4 (Homo sapiens) (UniProt P08684); experiment: qHTS Assay for Activators of Cytochrome P450 3A4 (AID 885); settings: recombinant CYP3A4, Luciferin-PPXE luminescence, 60 min; series mostly up to 57.1 µM; also: nearly all actives have a fitted effect of over 65% in size
In short: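 20nM CYP3A4 + 25uM Luciferin-PPXE (=KM), 200mM KPO4; cpd 10 min RT; NADPH regen, 60 min RT; stop w/ detection buffer, 20 min; luminescence. Normalized to 57 uM ketoconazole.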

[11] = target: Cytochrome P450 2C19 (Homo sapiens) (UniProt P33261); experiment: qHTS Assay for Inhibitors and Substrates of Cytochrome P450 2C19 (AID 899); settings: recombinant CYP2C19, luciferin-H EGE luminescence; series mostly up to 57.1 µM; also: potency is read from the fitted curve at half-maximal effect; nearly all actives have a fitted effect of over 60% in size
In short: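 NADPH-dependent conversion of Luciferin-H EGE (10uM, at KM) by 5nM enzyme in 50mM KPO4, 60 min at 37C following 10 min compound preincubation. Stopped with luciferin detection buffer; luminescence read after 20 min.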

[12] = target: Dual specificity protein kinase CLK4 (Homo sapiens) (UniProt Q9HAZ1); experiment: qHTS Assay for Inhibitors of CDC-like Kinase 4 (ADP-Glo Assay) (AID 1771); settings: recombinant CLK4, ADP-Glo luminescence; series mostly up to 80 µM; also: potency is read from the fitted curve at half-maximal effect; nearly all actives have a fitted effect of over 70% in size
In short: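 Kinase reaction: Clk4 at 25 nM, RS repeat peptide substrate at 100 uM, ATP at 1 uM, 1 hr, room temperature. Product ADP detected as luciferase signal via ADP-Glo.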

[13] = target: Ubiquitin carboxyl-terminal hydrolase 1 (Homo sapiens) (UniProt O94782); experiment: Inhibitors of USP1/UAF1: Pilot qHTS (AID 504865); settings: purified USP1/UAF1, Ub-rhodamine cleavage fluorescence; series mostly up to 54.9 µM;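 also: rhodamine fluorescence freed from ubiquitin-rhodamine substrate followed over time; top concentration of the series differs between compounds; % is scaled to controls: 0 for no effect and ±100 for the full control effect; nearly all actives have a fitted effect of over 35% in size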
In short: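 In 50mM HEPES pH 7.8 containing 0.5mM EDTA, 1mM TCEP, 0.1 mg/ml BSA and 0.01% Tween-20, 1nM USP1/UAF1 is exposed to compound for 15 min, then Ub-Rho (150nM final) is added and fluorescence is read over time.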

[14] = Primary qHTS for small molecule stabilizers of the endoplasmic reticulum resident proteome: Secreted ER Calcium Modulated Protein (SERCaMP) assay (AID 1508630); settings: SH-SY5Y GLuc-SERCaMP (Gaussia luciferase released on ER calcium loss) secretion, thapsigargin, luminescence; series mostly up to 38.4 µM; also: % is scaled to controls: 0 for no effect and ±100 for the full control effect
In short: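 GLuc-SERCaMP-expressing SH-SY5Y cells, pretreated 16 h with compound, are challenged with thapsigargin to empty ER calcium stores; after 4 h, coelenterazine is added directly to the medium and luminescence is imaged.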

[15] = target: Cytochrome P450 2C9 (Homo sapiens) (UniProt P11712); experiment: qHTS Assay for Inhibitors and Substrates of Cytochrome P450 2C9 (AID 883); settings: recombinant CYP2C9, luciferin-H luminescence, 60 min; series mostly up to 57.1 µM; also: nearly all actives have a fitted effect of over 60% in size; also: potency is read from the fitted curve at half-maximal effect
In short: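 A luminogenic readout tracked human CYP2C9 (10nM) converting deoxyluciferin (100uM, at KM) in 25mM KPO4 during 60 min at 37C with regenerated NADPH. Values normalized to 57uM sulphaphenazole as complete inhibition.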

[16] = qHTS Assay for Identification of Small Molecule Agonists for Hypoxia Response Element Signaling Pathway (AID 914; active = well fitted activation curve with a large enough effect in the signal ratio, with a control signal flat, not every such curve was filed as active; the % refers to the signal ratio; also: % of control where 0% means no effect); settings: ME-180 (cervical carcinoma) HRE-bla reporter, beta-lactamase ratio, CoCl2, 17 h; activation: stronger effect = higher value
In short: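 A beta-lactamase reporter under hypoxia response element control in ME-180 cells served as the system. Compound titrations plus EC50 CoCl2 ran 17 h at 37 degrees Celsius; AC50 values were fitted from %Activity.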

[17] = target: Cytochrome P450 3A4 (Homo sapiens) (UniProt P08684); experiment: qHTS Assay for Inhibitors and Substrates of Cytochrome P450 3A4 (AID 884); settings: recombinant CYP3A4, Luciferin-PPXE luminescence; series mostly up to 57.1 µM; also: nearly all actives have a fitted effect of over 50% in size; also: potency is read from the fitted curve at half-maximal effect
In short: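 20 nM human CYP3A4 with 25 uM Luciferin-PPXE (at KM) in 200 mM KPO4, preincubated 10 min with compound; NADPH regeneration started a 60 min RT reaction. Luciferin detected by luminescence, normalized to 57 uM ketoconazole as full inhibition.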

[18] = target: Dual specificity protein kinase CLK4 (Homo sapiens) (UniProt Q9HAZ1); experiment: qHTS Assay for Inhibitors of CDC-like Kinase 4 (ADP-FP Assay) (AID 1795); settings: Transcreener ADP fluorescence polarization; series mostly up to 50 µM;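 also: recombinant human CLK4 phosphorylating RS repeat peptide at 1 µM ATP; % is scaled to controls: 0 for no effect and ±100 for the full control effect; nearly all actives have a fitted effect of over 60% in size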
In short: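 Clk4 6.25 nM; RS peptide 100 uM; ATP 1 uM; 25 mM Tris pH 7.5, 10 mM MgCl2; 1 h reaction. ADP detected via antibody/orange tracer FP displacement; TG003 positive control.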

Sequence of Glucocorticoid receptor (Homo sapiens) (P04150 whole entry, looked up, the tested form may be a part): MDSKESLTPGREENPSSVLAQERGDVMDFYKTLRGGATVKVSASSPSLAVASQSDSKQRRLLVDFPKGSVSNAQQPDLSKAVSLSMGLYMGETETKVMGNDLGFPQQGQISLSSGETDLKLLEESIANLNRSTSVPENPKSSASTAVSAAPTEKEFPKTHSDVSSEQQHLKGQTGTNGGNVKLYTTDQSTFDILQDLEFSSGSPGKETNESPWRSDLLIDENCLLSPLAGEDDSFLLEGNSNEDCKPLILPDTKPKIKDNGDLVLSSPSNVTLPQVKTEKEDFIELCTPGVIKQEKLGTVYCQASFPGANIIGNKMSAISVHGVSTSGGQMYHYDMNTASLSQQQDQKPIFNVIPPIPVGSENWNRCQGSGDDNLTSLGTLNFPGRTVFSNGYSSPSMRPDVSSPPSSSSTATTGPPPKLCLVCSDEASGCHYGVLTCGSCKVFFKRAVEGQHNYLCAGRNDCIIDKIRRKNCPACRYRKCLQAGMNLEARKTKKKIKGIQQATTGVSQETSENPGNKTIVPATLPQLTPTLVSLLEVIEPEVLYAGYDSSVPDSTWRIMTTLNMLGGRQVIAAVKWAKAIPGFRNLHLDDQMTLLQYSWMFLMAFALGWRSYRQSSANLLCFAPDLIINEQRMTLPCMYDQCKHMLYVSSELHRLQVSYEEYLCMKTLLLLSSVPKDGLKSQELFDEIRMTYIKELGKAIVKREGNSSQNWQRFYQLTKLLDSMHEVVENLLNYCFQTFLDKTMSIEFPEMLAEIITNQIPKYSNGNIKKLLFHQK
Sequence of Cytochrome P450 1A2 (Homo sapiens) (P05177 whole entry, looked up): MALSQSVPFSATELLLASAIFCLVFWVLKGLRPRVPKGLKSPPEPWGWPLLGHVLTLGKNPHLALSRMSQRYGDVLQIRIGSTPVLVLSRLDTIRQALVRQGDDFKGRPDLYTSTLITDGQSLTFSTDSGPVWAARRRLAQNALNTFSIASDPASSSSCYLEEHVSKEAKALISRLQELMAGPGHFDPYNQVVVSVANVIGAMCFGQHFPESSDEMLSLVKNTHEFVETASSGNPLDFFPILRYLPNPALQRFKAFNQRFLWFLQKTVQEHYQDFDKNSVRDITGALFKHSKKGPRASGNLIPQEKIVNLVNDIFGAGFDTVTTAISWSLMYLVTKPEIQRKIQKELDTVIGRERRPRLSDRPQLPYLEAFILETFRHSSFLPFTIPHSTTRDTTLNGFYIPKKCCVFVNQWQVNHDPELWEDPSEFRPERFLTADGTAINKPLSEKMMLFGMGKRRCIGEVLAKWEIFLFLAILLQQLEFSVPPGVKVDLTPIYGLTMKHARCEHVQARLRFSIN
Sequence of Cytochrome P450 2C19 (Homo sapiens) (P33261 whole entry, looked up): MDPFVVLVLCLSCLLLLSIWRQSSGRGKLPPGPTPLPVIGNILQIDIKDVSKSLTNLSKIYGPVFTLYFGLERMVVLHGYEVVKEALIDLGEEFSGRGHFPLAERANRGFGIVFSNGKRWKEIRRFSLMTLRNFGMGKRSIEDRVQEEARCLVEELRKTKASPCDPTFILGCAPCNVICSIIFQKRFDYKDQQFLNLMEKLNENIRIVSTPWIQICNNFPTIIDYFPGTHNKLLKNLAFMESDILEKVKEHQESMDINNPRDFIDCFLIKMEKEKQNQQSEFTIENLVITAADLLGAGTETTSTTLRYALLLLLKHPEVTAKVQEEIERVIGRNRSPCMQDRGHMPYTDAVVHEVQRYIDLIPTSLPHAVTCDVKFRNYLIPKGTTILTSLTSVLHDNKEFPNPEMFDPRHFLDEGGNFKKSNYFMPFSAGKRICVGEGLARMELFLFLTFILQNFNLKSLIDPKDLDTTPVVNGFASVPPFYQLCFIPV
Sequence of Dual specificity protein kinase CLK4 (Homo sapiens) (Q9HAZ1 whole entry, looked up): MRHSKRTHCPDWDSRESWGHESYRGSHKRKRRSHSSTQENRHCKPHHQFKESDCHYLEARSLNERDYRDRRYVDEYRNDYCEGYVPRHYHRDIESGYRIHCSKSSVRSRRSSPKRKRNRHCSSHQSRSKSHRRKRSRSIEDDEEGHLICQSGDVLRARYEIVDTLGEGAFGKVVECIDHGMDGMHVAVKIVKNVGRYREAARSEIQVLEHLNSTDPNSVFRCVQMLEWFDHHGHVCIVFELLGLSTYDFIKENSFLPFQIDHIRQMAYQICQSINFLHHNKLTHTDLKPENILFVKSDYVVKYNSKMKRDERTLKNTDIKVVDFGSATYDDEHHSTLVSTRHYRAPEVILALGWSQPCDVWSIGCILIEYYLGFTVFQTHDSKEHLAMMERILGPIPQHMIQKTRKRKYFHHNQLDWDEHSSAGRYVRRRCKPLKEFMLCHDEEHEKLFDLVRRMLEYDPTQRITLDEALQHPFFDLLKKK
Sequence of Lysosomal acid glucosylceramidase (Homo sapiens) (P04062 whole entry, looked up): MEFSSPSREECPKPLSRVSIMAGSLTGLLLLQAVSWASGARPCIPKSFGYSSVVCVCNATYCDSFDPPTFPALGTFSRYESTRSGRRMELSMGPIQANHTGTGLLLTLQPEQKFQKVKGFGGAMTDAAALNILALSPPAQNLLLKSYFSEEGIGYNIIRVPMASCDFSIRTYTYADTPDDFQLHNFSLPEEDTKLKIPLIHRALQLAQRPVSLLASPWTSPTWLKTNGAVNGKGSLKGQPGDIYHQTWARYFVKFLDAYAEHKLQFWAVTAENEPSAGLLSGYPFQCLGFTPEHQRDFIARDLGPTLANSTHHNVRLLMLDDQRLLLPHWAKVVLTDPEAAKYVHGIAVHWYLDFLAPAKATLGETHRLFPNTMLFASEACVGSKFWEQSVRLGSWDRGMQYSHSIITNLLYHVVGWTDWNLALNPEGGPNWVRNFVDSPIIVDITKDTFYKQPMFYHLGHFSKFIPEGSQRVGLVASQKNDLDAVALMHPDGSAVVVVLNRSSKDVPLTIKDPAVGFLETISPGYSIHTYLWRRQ
Sequence of 3',5'-cyclic-AMP phosphodiesterase 4B (Homo sapiens) (Q07343 whole entry, looked up): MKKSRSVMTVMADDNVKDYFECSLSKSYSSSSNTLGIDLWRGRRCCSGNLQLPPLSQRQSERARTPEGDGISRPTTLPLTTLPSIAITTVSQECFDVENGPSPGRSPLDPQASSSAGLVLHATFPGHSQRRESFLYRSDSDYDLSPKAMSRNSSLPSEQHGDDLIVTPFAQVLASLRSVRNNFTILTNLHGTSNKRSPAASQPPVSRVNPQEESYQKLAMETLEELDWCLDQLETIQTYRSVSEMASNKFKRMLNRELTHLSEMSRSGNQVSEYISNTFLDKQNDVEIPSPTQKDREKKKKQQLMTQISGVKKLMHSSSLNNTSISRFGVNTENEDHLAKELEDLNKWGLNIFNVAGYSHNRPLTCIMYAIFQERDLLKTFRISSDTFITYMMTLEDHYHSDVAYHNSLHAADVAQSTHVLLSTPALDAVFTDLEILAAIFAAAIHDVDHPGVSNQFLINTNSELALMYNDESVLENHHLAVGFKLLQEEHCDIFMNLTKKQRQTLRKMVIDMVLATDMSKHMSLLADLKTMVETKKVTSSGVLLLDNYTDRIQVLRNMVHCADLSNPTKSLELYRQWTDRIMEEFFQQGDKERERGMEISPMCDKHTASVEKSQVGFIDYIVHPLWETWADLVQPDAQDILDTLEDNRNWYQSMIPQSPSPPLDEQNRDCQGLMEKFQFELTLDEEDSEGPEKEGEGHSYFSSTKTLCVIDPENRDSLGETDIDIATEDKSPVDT
Sequence of Cytochrome P450 3A4 (Homo sapiens) (P08684 whole entry, looked up): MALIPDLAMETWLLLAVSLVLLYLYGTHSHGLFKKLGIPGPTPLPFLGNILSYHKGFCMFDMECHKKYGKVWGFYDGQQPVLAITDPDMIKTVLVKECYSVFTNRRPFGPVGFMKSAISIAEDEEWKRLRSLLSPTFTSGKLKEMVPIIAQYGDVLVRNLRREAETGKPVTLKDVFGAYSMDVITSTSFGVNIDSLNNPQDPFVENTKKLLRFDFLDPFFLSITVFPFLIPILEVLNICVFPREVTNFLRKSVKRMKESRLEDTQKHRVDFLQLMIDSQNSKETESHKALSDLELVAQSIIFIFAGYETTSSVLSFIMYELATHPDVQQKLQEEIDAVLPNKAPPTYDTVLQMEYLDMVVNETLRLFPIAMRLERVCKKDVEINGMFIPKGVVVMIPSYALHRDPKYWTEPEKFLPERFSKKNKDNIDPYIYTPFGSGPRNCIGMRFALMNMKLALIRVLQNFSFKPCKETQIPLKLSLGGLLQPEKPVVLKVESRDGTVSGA
Sequence of Ubiquitin carboxyl-terminal hydrolase 1 (Homo sapiens) (O94782 whole entry, looked up): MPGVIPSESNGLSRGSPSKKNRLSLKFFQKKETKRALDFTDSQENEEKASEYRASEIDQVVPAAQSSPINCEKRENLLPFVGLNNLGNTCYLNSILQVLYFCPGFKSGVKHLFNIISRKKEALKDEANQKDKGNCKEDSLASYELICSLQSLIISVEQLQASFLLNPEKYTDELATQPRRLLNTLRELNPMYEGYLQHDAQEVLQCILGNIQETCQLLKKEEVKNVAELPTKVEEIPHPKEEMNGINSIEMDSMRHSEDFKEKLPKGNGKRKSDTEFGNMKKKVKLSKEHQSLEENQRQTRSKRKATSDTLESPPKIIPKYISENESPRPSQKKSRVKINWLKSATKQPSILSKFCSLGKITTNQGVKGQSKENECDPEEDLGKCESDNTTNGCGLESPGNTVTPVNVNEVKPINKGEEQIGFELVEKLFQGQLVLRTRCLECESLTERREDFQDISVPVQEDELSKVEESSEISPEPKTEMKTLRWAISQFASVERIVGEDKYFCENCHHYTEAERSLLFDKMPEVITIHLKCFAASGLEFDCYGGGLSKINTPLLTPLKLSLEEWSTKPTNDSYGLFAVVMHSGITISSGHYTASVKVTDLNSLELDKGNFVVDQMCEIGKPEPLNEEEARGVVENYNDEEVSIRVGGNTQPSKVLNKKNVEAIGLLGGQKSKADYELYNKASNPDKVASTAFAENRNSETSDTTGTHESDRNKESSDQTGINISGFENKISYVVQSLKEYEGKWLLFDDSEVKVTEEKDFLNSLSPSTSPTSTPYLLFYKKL

SMILES	Potency [1] [µM]	activity change, negative = inhibition [2] [%]	Potency [3]	activity change, negative = inhibition [4] [%]	activity, negative = inhibition [5] [%]	Potency [6] [µM]	Potency [7] [µM]	Potency [8]	Potency [9]	Potency [10]	Potency [11]	Potency [12]	Potency [13]	outcome [14]	activity change, negative = inhibition [15]	activation [16] [%]	Potency [17]	Potency [18]	Potency [15]
CNc1nc(-c2cccc(C#N)c2)nc2ccccc12	> 11.4	-15.2	0.0794 µM (active)	2.31	6.92	> 46	> 46	inactive	inactive	inactive	7.94 µM (active)	11.2 µM (active)	inactive	inactive					
CS(=O)(=O)Nc1cccc(-c2cc(Nc3ccccc3)ncn2)c1	> 11.4	-27.9	0.398 µM (active)	10.9	3.87	> 46	> 46	inactive	inactive	inactive		35.5 µM (active)	inactive	inactive	56.3% [at 2.29 µM]	-13.8			
CC(=O)NCCNc1ncnc2ccc(-c3ccccc3C#N)cc12	> 11.4	-5.09	3.98 µM (active)		6.69	> 46	> 46	inactive	inactive	inactive		14.1 µM (active)	inactive	inactive					
COc1ccccc1-c1cc(Nc2ccn[nH]2)ncn1	> 11.4	-9.99	0.631 µM (active)	2.51	6.94	> 46	> 46	inactive		inactive	6.31 µM (active)		inactive	inactive			3.98 µM (active)	inactive	
Cc1cnc(CNc2cc(-c3ccccc3Cl)ncn2)cn1	> 11.4	2.27	15.8 µM (active)	3.5	2.17		> 46	inactive	inactive			20 µM (active)	inactive	inactive			inactive		
Cn1cc(-c2nc3cncnc3n(C3CC3)c2=O)c2ccccc21	> 11.4	-14.5	0.2 µM (active)	9.91	-6.67	> 9.22	> 46	inactive	inactive	inactive			inactive	inactive				inactive	
CN(Cc1ccco1)c1cc(-c2cccc(NS(C)(=O)=O)c2)ncn1	> 11.4	10.2	3.98 µM (active)	-5.51	11.3	> 46	> 46	inactive	inactive	inactive			inactive	inactive				inactive	
COc1ccccc1-c1cncnc1NCc1ccccc1	> 11.4	4.35	12.6 µM (active)	-17.9	-7.05	> 46	> 46	inactive	inactive	inactive			inactive	inactive			0.251 µM (active)	inactive	
CC(=O)NCCNc1nc(-c2cccc(NS(C)(=O)=O)c2)nc2ccccc12	> 11.4	-17.6	15.8 µM (active)	-1.12	-3.86	> 46	> 46	inactive	inactive	inactive			inactive	inactive				inactive	
COc1ccc2[nH]cc(CCNc3ncncc3-c3cccnc3)c2c1	> 11.4	9.96	0.316 µM (active)	3.23	2.25	> 46	> 46	inactive	inactive	inactive	3.16 µM (active)		inactive	inactive			0.794 µM (active)	inactive	
COc1cccc(-c2nccc(NCc3cnc(C)cn3)n2)c1	> 11.4	2.41	0.501 µM (active)	-1.09	13.7	> 46	> 46	inactive	inactive	inactive		28.2 µM (active)	inactive	inactive			6.31 µM (active)		
COc1ccc2[nH]cc(CCNc3ccnc(-c4c(C)noc4C)n3)c2c1	> 11.4	-4.62	2 µM (active)	9.64	-5.35	> 46	> 46	inactive	inactive	inactive	1.58 µM (active)		inactive	inactive			2.51 µM (active)	inactive	
CNc1nc(-c2ccc(C(=O)N(C)C)cc2)nc2ccccc12		7.59		23.4	-0.956	> 46	> 46	inactive	inactive			28.2 µM (active)	inactive	inactive					
Cc1ccccc1-c1nc(N(C)C)c2ccccc2n1	> 11.4	5.33	0.631 µM (active)	-0.255	6.41	> 46	> 46	inactive	inactive				inactive	inactive				inactive	
Cc1noc(C)c1-c1nc(NC2CC2)c2ccccc2n1	> 11.4	13.4		-6.72	7.05	> 46	> 46	inactive	inactive			14.1 µM (active)	inactive	inactive					
Cc1noc(C)c1-c1nccc(NCCN2CCOCC2)n1	> 11.4	-1.23	7.94 µM (active)	-8.35	2.66	> 46	> 46	inactive	inactive	inactive			inactive	inactive				inactive	
CS(=O)(=O)Nc1cccc(-c2cncnc2-n2ccnc2)c1	> 11.4	7.32	15.8 µM (active)	14.5	14.6	> 46	> 46	inactive	inactive	inactive			inactive	inactive			7.94 µM (active)	inactive	
CN(Cc1ccco1)c1ncncc1-c1cccnc1	> 11.4	1.77	5.01 µM (active)	-11.4	17.1	> 46	> 46	inactive	inactive	inactive			inactive	inactive			2.51 µM (active)	inactive	
COc1ccccc1CCn1c(=O)c(-c2cccs2)nc2cncnc21	> 11.4	-29.2	2 µM (active)	-5.89	-0.377	> 9.22	> 46	inactive		inactive	2 µM (active)		inactive	inactive			3.16 µM (active)	inactive	2.51 µM (active)
Cn1c(=O)c(-c2cc(F)cc(F)c2)nc2cncnc21	> 11.4	-3.06	0.631 µM (active)	3.39	5.34	> 9.22	> 46	inactive	inactive	inactive			inactive	inactive				inactive	
